High-throughput results: PubChem BioAssay, National Center for Advancing Translational Sciences (NCATS)
A selection: hits, their analogues and other compounds. The true share with any hit is near 8.1%.
MCF10A rereplic: inducers of DNA re-replication in MCF 10A breast cells; MCF 10A DNA re-replication, Hoechst nuclear intensity, 48 h; Potency, µM (titrated, usually from 46.1 µM), for inactives: at the top dose activity, positive = re-replication, most hits filed as activators; 350,000 tested, 2.9% active; AID 624296; further: % of control where 0% means no effect; nearly all actives have a fitted effect of over 50% in size
ELG1 repair inh: blocks ELG1-dependent DNA repair in HEK293T cells. HEK293T ELG1-luciferase reporter, luminescence, 16 h; DNA damage induced by 5-fluorouridine. Potency, µM (highest dose often 46.1 µM), without a hit: top-dose activity change, negative = inhibition, most hits filed as inhibitors. 330,000 tested, 2.3% active. AID 504467; further: on the % scale 0 is the no-effect control and ±100 the full control effect; nearly all actives have a fitted effect of over 55% in size
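Cells (2,000 per well) received 5-fluorouridine plus test compound or DMSO and were incubated 16 hr at 37 °C, 5% CO2. Luciferase activity was read by luminescence 30 min after ONE-Glo addition; signal suppression marked inhibition of damage-induced ELG1 function.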
KB-V1 MDR tox: KB-V1 MDR subline cytotoxicity | AID 1347076 | Potency, µM (doses to about 46.1 µM), actives largely listed as cytotoxic | 400,000 tested, 3.4% active | KB-V1 MDR cells viability, CellTiter-Glo, 72 h; further: on the % scale 0 is the no-effect control and ±100 the full control effect; nearly all actives have a fitted effect of over 60% in size
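KB-V1, DMEM (no phenol red) + 10% FBS; cpd pin-transferred, titration series; 72 h, 37 degrees C; CellTiter-Glo, luminescence. Data normalized, curve-fit.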
SW480 rereplic: DNA re-replication induction in SW480 cells; SW480 DNA re-replication, Hoechst DNA content imaging, 48 h; Potency, µM (titrated, usually from 46.1 µM), without a hit: at the top dose re-replication activation, usual class: activators; 340,000 tested, 1.8% active; further: % of control where 0% means no effect; nearly all actives have a fitted effect of over 55% in size
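250 cells/well; 23 nL cpd via pin tool; 48 hr, 37 C, 5% CO2; Hoechst 40 min; imager read of total nuclear intensity, ex 405/em 500-530 nm.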
KB-3-1 cytotox: KB-3-1 parental cell cytotoxicity; 400,000 tested, 1.4% active; Potency, µM (series often up to 46.1 µM), actives largely listed as cytotoxic; KB-3-1 viability, CellTiter-Glo ATP luminescence, 72 h; further: on the % scale 0 is the no-effect control and ±100 the full control effect; nearly all actives have a fitted effect of over 60% in size
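Here the drug-naive KB-3-1 line serves as comparator for MDR sub-line selectivity; cells received compound titrations, 72 h at 37 °C, then CellTiter-Glo readout.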
* = called active by the depositor; i = inactive; ? = inconclusive; · = no result given. The call rests on the fitted dose curve; in most records, active means well fitted curve in the direction sought with a large enough effect; inconclusive means small, poorly fitted or top-dose-only effect, or another doubt; inactive means no such curve, though single readings can be large; an effect the other way counts as inactive or inconclusive. Potency means the concentration at half of the fitted maximal effect.

SMILES | MCF10A rereplic | ELG1 repair inh | KB-V1 MDR tox | SW480 rereplic | KB-3-1 cytotox
C=CCOc1cccc(C(=O)N2CCCC(CCC(=O)NCc3ccccc3F)C2)c1 (stereo not drawn) | 1% | ? | i | -1% | i
COc1cccc(CN2C(=O)C3(C(C#N)=C(N)OC4=C3C(=O)CCC4)c3ccccc32)c1 (stereo not drawn) | 1% | 1% | i | 16% | ?
COc1ccc(-c2ccc(OC)c(OC)c2OC)c(OC)c1OC | -2% | · | 23µM* | -2% | i
COc1cccc(CNC(=O)COC(=O)c2c(NC(C)=O)sc(C)c2C)c1 | 2% | -18% | ? | 16µM* | i
Cc1ccc(NC(=O)c2cc(C)nc3c2c(C)nn3-c2cccc(Cl)c2C)c(C)c1 | · | · | i | · | i
CCCc1nc(SCC(=O)c2ccc(OC)cc2)c2ccccc2n1 | ? | ? | i | 9% | i
CCCCOc1cc(C)nc(NCc2ccccc2)n1 | ? | 0% | ? | ? | 10µM*
CCOc1ccc(C2=Nn3c(nnc3-c3cccnc3)SC2)cc1 | 10% | ? | ? | 0% | i
COc1ccc(NC(=O)CSc2nc(-c3cccs3)cc(C(F)(F)F)n2)cc1Cl | · | · | 5.2µM* | · | i
O=C(CSc1ccccn1)Nc1ccc(NC(=O)CSc2ccccn2)cc1 | -3% | 5% | i | 4% | i
O=C(Nc1nn(Cc2ccc(Cl)cc2)cc1Br)c1ccc(COc2ccccc2Cl)o1 | -1% | 18µM* | 16µM* | -9% | ?
Cc1ccc(SCc2cc(=O)[nH]c(Nc3nc(C)c4cccc(C)c4n3)n2)cc1 | -6% | -3% | 21µM* | -1% | i
COc1ccccc1OCC(=O)Nc1oc(-c2ccccc2)c(-c2ccccc2)c1C#N | ? | -14% | ? | -7% | i
CCC(=O)N(c1nnc(SCC(=O)c2ccc[nH]2)s1)C1CC1 | -2% | ? | 12µM* | -1% | i
COc1ccc(CN(C(=O)c2nsc(Cl)c2Cl)C(C(=O)NC2CCCCC2)c2ccc(OC)cc2)cc1 (stereo not drawn) | 2% | -2% | 21µM* | 2% | i
COc1ccccc1NC(=O)CN(Cc1ccco1)C(=O)c1ccc(-n2nc(C)cc2C)cc1 | 2% | 23µM* | 2.1µM* | -12% | i
O=C(CSc1nnc(-c2cccnc2)s1)Nc1ccnc2ccccc12 | 1% | 12µM* | 1.6µM* | -9% | 2.3µM*
CCn1cc(C(=O)NCc2cccc(F)c2)c(=O)c2cc(F)c(N3CCN(C(=O)c4ccco4)CC3)cc21 | ? | 13µM* | ? | -1% | ?
CC1(C(=O)Nc2cccnc2)Cc2c(-c3ccc4c(c3)OCO4)ccnc2O1 (stereo not drawn) | · | · | ? | · | 15µM*
O=[N+]([O-])c1cccnc1N/N=C/c1ccccc1O | -4% | ? | ? | 0.82µM* | 1.8µM*
Cn1c(N)c(C#N)c2c(c1=S)COC(C)(C)C2 | -3% | ? | i | 105% | i
CC1=NN(S(=O)(=O)c2ccc(C)cc2)C(=O)c2ccccc2O1 | 1% | ? | ? | 21% | i
N#C/C(=C/c1ccc(-c2ccccc2[N+](=O)[O-])o1)C(N)=O | 6% | 2% | i | 6% | i
C/C(=N\Nc1ccccc1)c1c(O)cc(C)oc1=O | ? | ? | i | -30% | i
O=C(CCl)N=c1sccn1Cc1cccc2ccccc12 | ? | -4% | ? | ? | ?
SMILES | MCF10A rereplic | ELG1 repair inh | KB-V1 MDR tox | SW480 rereplic | KB-3-1 cytotox
CCN1C(=O)N(CC)C(O)(c2ccccc2)C1(O)c1ccccc1 (stereo not drawn) | 2% | 0% | ? | -4% | i
CCOC(=O)C(CC)Sc1nnc2n1C(C)(C)Cc1ccccc1-2 (stereo not drawn) | 16% | -3% | 16µM* | 1% | i
CCOc1ccc2c(c1)C(C)=CC(C)(C)N2 | ? | 27% | i | 0% | i
O=C(N/N=C/c1ccco1)c1cc(-c2ccc(Cl)cc2)n[nH]1 | ? | 16% | i | 12% | i
CCOC(=O)COc1cccc2c(=O)n(CC(=O)NCc3ccc4c(c3)OCO4)ccc12 | ? | -2% | i | 7.3µM* | ?
COCCN=C1Sc2nc3ccc(C)cc3cc2CN1Cc1cccs1 | -3% | ? | i | 3% | i
